Data: the supplement of paper PMC11732987, “Enantioselective OTUD7B fragment discovery through chemoproteomics screening and high-throughput optimisation” (Communications Chemistry, 2025)

Columns and labels:
Assay in all cases: log2 ratio of Biotin-Ahx-Ub-VS probe labelling (fragment/DMSO); higher = less target engagement (more negative = stronger competition), active = hit call of the paper (q ≤ 0.05, log2 ratio ≤ -1)
Details in all cases: compound concentration: 200 uM; treatment time: 3 h
OTUD6B = biological target: T1, OTUD6B (UniProt Q8N6M0)
T1 sequence (whole entry): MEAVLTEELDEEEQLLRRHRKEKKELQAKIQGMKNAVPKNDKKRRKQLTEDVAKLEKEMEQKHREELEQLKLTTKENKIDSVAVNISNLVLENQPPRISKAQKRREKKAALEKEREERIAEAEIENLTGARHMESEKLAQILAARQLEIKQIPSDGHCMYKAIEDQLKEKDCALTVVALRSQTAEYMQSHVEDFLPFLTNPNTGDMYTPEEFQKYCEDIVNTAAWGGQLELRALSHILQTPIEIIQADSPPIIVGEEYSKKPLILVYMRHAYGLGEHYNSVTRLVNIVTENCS
Summary of the method: (§1)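 Labelled DUBs from HEK293T lysate were NeutrAvidin-enriched, digested with LysC and trypsin, and run by diaPASEF LC-MS/MS. Before that, each 495 µg sample in Tris/CHAPS/IGEPAL buffer with protease inhibitors was treated in triplicate with fragment at 200 µM or vehicle for 3 h, then with Biotin-Ahx-Ub-VS at 0.5 µM final for 1 h. Values are average log2 ratios of fragment over vehicle by unpaired t-test, based on global-median-normalised Spectronaut label-free quantities from proteins with ≥2 unique peptides.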

OTUD7B = biological target: T2, OTUD7B (UniProt Q6GQQ9)
T2 sequence (whole entry): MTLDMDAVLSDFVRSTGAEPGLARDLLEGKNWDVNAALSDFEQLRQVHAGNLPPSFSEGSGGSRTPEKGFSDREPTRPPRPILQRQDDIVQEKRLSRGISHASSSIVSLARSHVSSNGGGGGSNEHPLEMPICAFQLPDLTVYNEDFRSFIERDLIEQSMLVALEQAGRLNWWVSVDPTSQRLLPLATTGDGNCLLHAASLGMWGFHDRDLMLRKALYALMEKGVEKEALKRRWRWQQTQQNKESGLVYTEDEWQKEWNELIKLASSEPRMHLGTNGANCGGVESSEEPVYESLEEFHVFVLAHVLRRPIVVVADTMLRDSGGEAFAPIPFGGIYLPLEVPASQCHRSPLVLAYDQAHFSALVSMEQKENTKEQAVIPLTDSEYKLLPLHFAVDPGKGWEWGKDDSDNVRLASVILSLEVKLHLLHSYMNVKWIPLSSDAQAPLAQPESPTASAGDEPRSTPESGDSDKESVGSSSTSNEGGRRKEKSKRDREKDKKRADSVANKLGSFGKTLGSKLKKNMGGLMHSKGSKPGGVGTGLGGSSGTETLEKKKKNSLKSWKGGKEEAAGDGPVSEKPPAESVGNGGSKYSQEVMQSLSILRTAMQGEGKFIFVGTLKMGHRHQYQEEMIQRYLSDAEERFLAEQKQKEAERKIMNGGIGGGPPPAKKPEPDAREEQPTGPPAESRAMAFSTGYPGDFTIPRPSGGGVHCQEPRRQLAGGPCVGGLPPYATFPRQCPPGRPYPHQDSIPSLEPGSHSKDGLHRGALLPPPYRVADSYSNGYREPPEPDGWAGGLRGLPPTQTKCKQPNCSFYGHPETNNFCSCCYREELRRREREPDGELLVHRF
Summary of the method: as §1

PRPF8 = PRPF8 (UniProt Q6P2Q9)
Summary of the method: as §1

PSMD7 = biological target: T3, PSMD7 (UniProt P51665)
T3 sequence (whole entry): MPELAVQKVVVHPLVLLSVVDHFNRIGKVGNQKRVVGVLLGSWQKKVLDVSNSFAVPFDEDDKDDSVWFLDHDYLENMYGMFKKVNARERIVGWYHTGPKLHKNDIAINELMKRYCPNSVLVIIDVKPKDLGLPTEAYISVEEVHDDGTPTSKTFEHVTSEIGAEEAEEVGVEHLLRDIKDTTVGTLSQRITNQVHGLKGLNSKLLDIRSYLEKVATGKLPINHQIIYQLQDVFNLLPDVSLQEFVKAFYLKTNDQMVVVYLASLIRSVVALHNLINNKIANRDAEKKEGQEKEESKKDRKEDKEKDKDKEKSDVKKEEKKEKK
Summary of the method: as §1

UCHL1 = UCHL1 (UniProt P09936)
Summary of the method: as §1

UCHL3 = biological target: T4, UCHL3 (UniProt P15374)
T4 sequence (whole entry): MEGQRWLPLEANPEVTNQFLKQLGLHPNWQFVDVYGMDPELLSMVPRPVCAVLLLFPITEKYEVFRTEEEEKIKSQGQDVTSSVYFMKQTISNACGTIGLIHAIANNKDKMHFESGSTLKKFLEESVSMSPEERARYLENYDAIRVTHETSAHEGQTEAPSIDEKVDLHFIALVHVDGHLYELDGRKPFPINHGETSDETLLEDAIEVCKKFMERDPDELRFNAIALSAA
Summary of the method: as §1

UCHL5 = biological target: T5, UCHL5 (UniProt Q9Y5K5)
T5 sequence (whole entry): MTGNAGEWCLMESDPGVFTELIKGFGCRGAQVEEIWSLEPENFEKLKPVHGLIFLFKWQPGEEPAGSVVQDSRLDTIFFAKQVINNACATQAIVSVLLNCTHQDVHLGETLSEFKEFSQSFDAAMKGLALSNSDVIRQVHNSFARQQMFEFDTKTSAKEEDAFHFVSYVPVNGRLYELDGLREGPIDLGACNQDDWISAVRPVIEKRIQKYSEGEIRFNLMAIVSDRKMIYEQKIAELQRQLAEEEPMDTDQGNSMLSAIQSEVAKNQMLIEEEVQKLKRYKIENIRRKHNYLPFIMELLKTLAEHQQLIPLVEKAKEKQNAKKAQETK
Summary of the method: as §1

USP10 = USP10 (UniProt Q14694)
Summary of the method: as §1

USP15 = biological target: T6, USP15 (UniProt Q9Y4E8)
T6 sequence (whole entry): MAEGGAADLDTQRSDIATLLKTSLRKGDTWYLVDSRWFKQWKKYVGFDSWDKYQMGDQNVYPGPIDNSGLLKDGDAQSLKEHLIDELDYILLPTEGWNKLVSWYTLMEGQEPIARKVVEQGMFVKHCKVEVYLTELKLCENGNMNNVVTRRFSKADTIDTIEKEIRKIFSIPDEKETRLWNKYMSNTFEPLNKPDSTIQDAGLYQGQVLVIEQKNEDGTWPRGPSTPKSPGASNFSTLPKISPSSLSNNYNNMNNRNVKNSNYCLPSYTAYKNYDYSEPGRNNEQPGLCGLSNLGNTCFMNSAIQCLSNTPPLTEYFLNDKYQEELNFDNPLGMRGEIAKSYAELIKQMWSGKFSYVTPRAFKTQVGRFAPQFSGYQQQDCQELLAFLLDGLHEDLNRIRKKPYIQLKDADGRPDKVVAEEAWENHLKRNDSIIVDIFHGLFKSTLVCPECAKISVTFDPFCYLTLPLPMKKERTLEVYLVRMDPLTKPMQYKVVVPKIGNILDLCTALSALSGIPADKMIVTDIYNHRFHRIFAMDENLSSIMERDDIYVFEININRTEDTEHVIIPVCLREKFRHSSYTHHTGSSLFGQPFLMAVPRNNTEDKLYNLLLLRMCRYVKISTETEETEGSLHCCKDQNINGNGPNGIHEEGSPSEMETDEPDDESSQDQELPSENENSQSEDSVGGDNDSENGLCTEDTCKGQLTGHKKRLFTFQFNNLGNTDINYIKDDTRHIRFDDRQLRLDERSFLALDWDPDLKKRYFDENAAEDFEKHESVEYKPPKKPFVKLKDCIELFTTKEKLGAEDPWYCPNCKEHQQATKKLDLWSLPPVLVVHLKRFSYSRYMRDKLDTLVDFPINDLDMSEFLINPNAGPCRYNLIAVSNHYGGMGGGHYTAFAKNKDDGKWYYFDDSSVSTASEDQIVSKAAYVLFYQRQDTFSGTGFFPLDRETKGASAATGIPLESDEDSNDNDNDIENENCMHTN
Summary of the method: as §1

USP16 = USP16 (UniProt Q9Y5T5)
Summary of the method: as §1

Measured: log2 ratio of Biotin-Ahx-Ub-VS probe labelling

Chain of USP10 (Q14694 whole entry): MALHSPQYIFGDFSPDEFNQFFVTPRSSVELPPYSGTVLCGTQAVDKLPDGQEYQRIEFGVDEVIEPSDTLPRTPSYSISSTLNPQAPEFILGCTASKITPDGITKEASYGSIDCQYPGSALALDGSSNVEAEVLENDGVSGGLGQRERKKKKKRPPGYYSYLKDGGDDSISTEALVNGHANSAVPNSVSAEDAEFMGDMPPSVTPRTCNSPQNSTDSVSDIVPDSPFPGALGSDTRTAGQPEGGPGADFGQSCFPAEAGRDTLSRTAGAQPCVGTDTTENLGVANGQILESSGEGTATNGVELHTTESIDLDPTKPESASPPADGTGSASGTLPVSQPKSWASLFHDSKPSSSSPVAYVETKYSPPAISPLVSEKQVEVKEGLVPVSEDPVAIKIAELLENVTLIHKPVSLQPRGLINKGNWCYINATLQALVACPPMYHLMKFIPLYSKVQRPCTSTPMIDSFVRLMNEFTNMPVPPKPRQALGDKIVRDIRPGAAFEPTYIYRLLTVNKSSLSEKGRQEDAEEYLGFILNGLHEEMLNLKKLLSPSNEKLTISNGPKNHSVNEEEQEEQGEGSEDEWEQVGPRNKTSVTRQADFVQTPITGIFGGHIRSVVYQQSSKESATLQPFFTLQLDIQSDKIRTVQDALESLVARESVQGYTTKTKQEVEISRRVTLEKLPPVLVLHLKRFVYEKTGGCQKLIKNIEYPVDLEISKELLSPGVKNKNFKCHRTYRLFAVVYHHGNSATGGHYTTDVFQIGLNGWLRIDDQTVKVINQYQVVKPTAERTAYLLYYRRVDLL
Chain of UCHL1 (P09936 whole entry, looked up): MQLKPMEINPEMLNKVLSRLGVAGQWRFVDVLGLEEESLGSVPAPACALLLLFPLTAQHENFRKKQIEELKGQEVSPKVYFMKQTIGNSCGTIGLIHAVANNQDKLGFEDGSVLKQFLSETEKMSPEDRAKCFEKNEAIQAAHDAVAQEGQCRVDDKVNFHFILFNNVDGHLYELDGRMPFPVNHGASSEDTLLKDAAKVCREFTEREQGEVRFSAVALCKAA
Chain of USP16 (Q9Y5T5 whole entry, looked up): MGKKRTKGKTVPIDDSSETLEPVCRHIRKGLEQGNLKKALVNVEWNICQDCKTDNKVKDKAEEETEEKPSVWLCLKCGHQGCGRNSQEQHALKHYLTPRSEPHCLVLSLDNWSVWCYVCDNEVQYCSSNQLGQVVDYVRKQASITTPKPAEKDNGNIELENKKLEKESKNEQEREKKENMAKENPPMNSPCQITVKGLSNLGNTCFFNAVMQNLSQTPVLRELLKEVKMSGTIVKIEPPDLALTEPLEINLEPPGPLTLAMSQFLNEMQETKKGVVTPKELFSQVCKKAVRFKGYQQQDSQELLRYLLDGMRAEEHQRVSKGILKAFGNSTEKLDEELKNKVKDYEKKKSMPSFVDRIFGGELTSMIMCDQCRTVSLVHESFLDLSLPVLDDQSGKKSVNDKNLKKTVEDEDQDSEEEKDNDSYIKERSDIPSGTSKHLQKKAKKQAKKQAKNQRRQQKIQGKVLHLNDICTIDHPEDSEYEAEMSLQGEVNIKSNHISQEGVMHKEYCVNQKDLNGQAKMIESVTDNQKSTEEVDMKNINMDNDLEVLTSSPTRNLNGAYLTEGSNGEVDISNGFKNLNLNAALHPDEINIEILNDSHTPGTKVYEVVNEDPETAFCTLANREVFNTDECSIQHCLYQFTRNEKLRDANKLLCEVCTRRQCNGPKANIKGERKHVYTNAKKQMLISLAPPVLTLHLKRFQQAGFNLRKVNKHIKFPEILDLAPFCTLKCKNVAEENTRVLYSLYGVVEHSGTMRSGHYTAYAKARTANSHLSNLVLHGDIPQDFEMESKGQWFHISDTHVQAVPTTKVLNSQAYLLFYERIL

COc1ccccc1C(C)NC(=O)CCl (stereo not given)
inactive: OTUD6B -0.401 | OTUD7B -0.997 | PRPF8 -0.14 | PSMD7 -0.451 | UCHL5 -0.318 | USP10 -0.0811 | USP15 -0.251 | USP16 -0.386
active: UCHL1 -1.47 | UCHL3 -1.18
